From the supplement of paper PMC4466140

B1: unnamed (peptide)
chain: PELAPKREAPKPPAN

The binders below were run against AgAbp1 (assay: SPOT peptide array binding signal intensity (averaged, normalized) (arbitrary units (background-subtracted, floor 0; scale differs between SH3 domains)); higher = stronger binding of the SH3 domain to the peptide).
Procedure, shortened: (§1)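 GST-SH3 fusions from four yeast species, purified on glutathione Sepharose, were incubated at 10 μg/ml overnight at 4°C on membranes of synthetic 15-mer peptides in which cysteines were replaced with serines. Binding signal is the normalized, background-subtracted spot intensity averaged over replicates, in domain-specific arbitrary units.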

Row | Binder | SPOT peptide array binding signal intensity
1 | B1 | 0.5

These binders were tested against AgBbc1 in the same assay as above.
Procedure, shortened: as §1

Row | Binder | SPOT peptide array binding signal intensity
2 | B1 | ≤ 0

The binders below were run against AgBem1-D1 in the same assay as above.
Procedure, shortened: as §1

Row | Binder | SPOT peptide array binding signal intensity
3 | B1 | 7.5

Each binder was assayed against AgBzz1-D1 in the same assay as above.
Procedure, shortened: as §1

Row | Binder | SPOT peptide array binding signal intensity
4 | B1 | 34.5

What follows are binders tested against AgBzz1-D2 in the same assay as above.
Procedure, shortened: as §1

Row | Binder | SPOT peptide array binding signal intensity
5 | B1 | 12

What follows are binders tested against AgCyk3 in the same assay as above.
Procedure, shortened: as §1

Row | Binder | SPOT peptide array binding signal intensity
6 | B1 | ≤ 0

The binders below were run against AgFus1 in the same assay as above.
Procedure, shortened: as §1

Row | Binder | SPOT peptide array binding signal intensity
7 | B1 | 0.5

Each binder was assayed against AgHof1 in the same assay as above.
Procedure, shortened: as §1

Row | Binder | SPOT peptide array binding signal intensity
8 | B1 | 2.5

These binders were tested against AgHse1 in the same assay as above.
Procedure, shortened: as §1

Row | Binder | SPOT peptide array binding signal intensity
9 | B1 | ≤ 0

What follows are binders tested against AgLsb1 in the same assay as above.
Procedure, shortened: as §1

Row | Binder | SPOT peptide array binding signal intensity
10 | B1 | ≤ 0

These binders were tested against AgLsb4 in the same assay as above.
Procedure, shortened: as §1

Row | Binder | SPOT peptide array binding signal intensity
11 | B1 | ≤ 0

What follows are binders tested against AgMyo5 in the same assay as above.
Procedure, shortened: as §1

Row | Binder | SPOT peptide array binding signal intensity
12 | B1 | 560

The binders below were run against AgNbp2 in the same assay as above.
Procedure, shortened: as §1

Row | Binder | SPOT peptide array binding signal intensity
13 | B1 | 564

These binders were tested against AgRvs167 in the same assay as above.
Procedure, shortened: as §1

Row | Binder | SPOT peptide array binding signal intensity
14 | B1 | 2.83

These binders were tested against AgSho1 in the same assay as above.
Procedure, shortened: as §1

Row | Binder | SPOT peptide array binding signal intensity
15 | B1 | ≤ 0

These binders were tested against AgSla1-D1-D2 in the same assay as above.
Procedure, shortened: as §1

Row | Binder | SPOT peptide array binding signal intensity
16 | B1 | ≤ 0

Each binder was assayed against AgSla1-D3 in the same assay as above.
Procedure, shortened: as §1

Row | Binder | SPOT peptide array binding signal intensity
17 | B1 | 3

What follows are binders tested against CaAbp1-D1 in the same assay as above.
Procedure, shortened: as §1

Row | Binder | SPOT peptide array binding signal intensity
18 | B1 | ≤ 0

The binders below were run against CaAbp1-D2 in the same assay as above.
Procedure, shortened: as §1

Row | Binder | SPOT peptide array binding signal intensity
19 | B1 | 3.5

These binders were tested against CaBbc1 in the same assay as above.
Procedure, shortened: as §1

Row | Binder | SPOT peptide array binding signal intensity
20 | B1 | 73.2

The binders below were run against CaBem1-D1 in the same assay as above.
Procedure, shortened: as §1

Row | Binder | SPOT peptide array binding signal intensity
21 | B1 | 1

These binders were tested against CaBzz1-D1 in the same assay as above.
Procedure, shortened: as §1

Row | Binder | SPOT peptide array binding signal intensity
22 | B1 | 652

What follows are binders tested against CaBzz1-D2 in the same assay as above.
Procedure, shortened: as §1

Row | Binder | SPOT peptide array binding signal intensity
23 | B1 | 265

These binders were tested against CaCyk3 in the same assay as above.
Procedure, shortened: as §1

Row | Binder | SPOT peptide array binding signal intensity
24 | B1 | ≤ 0

The binders below were run against CaFus1 in the same assay as above.
Procedure, shortened: as §1

Row | Binder | SPOT peptide array binding signal intensity
25 | B1 | 14

These binders were tested against CaHof1 in the same assay as above.
Procedure, shortened: as §1

Row | Binder | SPOT peptide array binding signal intensity
26 | B1 | ≤ 0

The binders below were run against CaHse1 in the same assay as above.
Procedure, shortened: as §1

Row | Binder | SPOT peptide array binding signal intensity
27 | B1 | 0.5

The binders below were run against CaLsb1 in the same assay as above.
Procedure, shortened: as §1

Row | Binder | SPOT peptide array binding signal intensity
28 | B1 | ≤ 0

The binders below were run against CaLsb4 in the same assay as above.
Procedure, shortened: as §1

Row | Binder | SPOT peptide array binding signal intensity
29 | B1 | ≤ 0

The binders below were run against CaMyo5 in the same assay as above.
Procedure, shortened: as §1

Row | Binder | SPOT peptide array binding signal intensity
30 | B1 | 1.5

These binders were tested against CaNbp2 in the same assay as above.
Procedure, shortened: as §1

Row | Binder | SPOT peptide array binding signal intensity
31 | B1 | 1020

The binders below were run against CaRvs167 in the same assay as above.
Procedure, shortened: as §1

Row | Binder | SPOT peptide array binding signal intensity
32 | B1 | 0.667

The binders below were run against CaRvs167-3 in the same assay as above.
Procedure, shortened: as §1

Row | Binder | SPOT peptide array binding signal intensity
33 | B1 | ≤ 0

These binders were tested against CaSho1 in the same assay as above.
Procedure, shortened: as §1

Row | Binder | SPOT peptide array binding signal intensity
34 | B1 | ≤ 0

These binders were tested against CaSla1-D1-D2 in the same assay as above.
Procedure, shortened: as §1

Row | Binder | SPOT peptide array binding signal intensity
35 | B1 | ≤ 0

These binders were tested against CaSla1-D3 in the same assay as above.
Procedure, shortened: as §1

Row | Binder | SPOT peptide array binding signal intensity
36 | B1 | 1

These binders were tested against ScAbp1 in the same assay as above.
Procedure, shortened: as §1

Row | Binder | SPOT peptide array binding signal intensity
37 | B1 | 1

What follows are binders tested against ScBbc1 in the same assay as above.
Procedure, shortened: as §1

Row | Binder | SPOT peptide array binding signal intensity
38 | B1 | 17

These binders were tested against ScBem1-D1 in the same assay as above.
Procedure, shortened: as §1

Row | Binder | SPOT peptide array binding signal intensity
39 | B1 | ≤ 0

The binders below were run against ScBzz1-D1 in the same assay as above.
Procedure, shortened: as §1

Row | Binder | SPOT peptide array binding signal intensity
40 | B1 | 91

What follows are binders tested against ScBzz1-D2 in the same assay as above.
Procedure, shortened: as §1

Row | Binder | SPOT peptide array binding signal intensity
41 | B1 | 10

These binders were tested against ScCyk3 in the same assay as above.
Procedure, shortened: as §1

Row | Binder | SPOT peptide array binding signal intensity
42 | B1 | ≤ 0

The binders below were run against ScFus1 in the same assay as above.
Procedure, shortened: as §1

Row | Binder | SPOT peptide array binding signal intensity
43 | B1 | ≤ 0

The binders below were run against ScHof1 in the same assay as above.
Procedure, shortened: as §1

Row | Binder | SPOT peptide array binding signal intensity
44 | B1 | ≤ 0

These binders were tested against ScHse1 in the same assay as above.
Procedure, shortened: as §1

Row | Binder | SPOT peptide array binding signal intensity
45 | B1 | ≤ 0

The binders below were run against ScLsb1 in the same assay as above.
Procedure, shortened: as §1

Row | Binder | SPOT peptide array binding signal intensity
46 | B1 | ≤ 0

These binders were tested against ScLsb2 in the same assay as above.
Procedure, shortened: as §1

Row | Binder | SPOT peptide array binding signal intensity
47 | B1 | 0.5

The binders below were run against ScLsb3 in the same assay as above.
Procedure, shortened: as §1

Row | Binder | SPOT peptide array binding signal intensity
48 | B1 | ≤ 0

The binders below were run against ScLsb4 in the same assay as above.
Procedure, shortened: as §1

Row | Binder | SPOT peptide array binding signal intensity
49 | B1 | ≤ 0

What follows are binders tested against ScMyo3 in the same assay as above.
Procedure, shortened: as §1

Row | Binder | SPOT peptide array binding signal intensity
50 | B1 | 1310

The binders below were run against ScMyo5 in the same assay as above.
Procedure, shortened: as §1

Row | Binder | SPOT peptide array binding signal intensity
51 | B1 | 906

These binders were tested against ScNbp2 in the same assay as above.
Procedure, shortened: as §1

Row | Binder | SPOT peptide array binding signal intensity
52 | B1 | 1560

The binders below were run against ScPex13 in the same assay as above.
Procedure, shortened: as §1

Row | Binder | SPOT peptide array binding signal intensity
53 | B1 | 5

The binders below were run against ScRvs167 in the same assay as above.
Procedure, shortened: as §1

Row | Binder | SPOT peptide array binding signal intensity
54 | B1 | ≤ 0

What follows are binders tested against ScSho1 in the same assay as above.
Procedure, shortened: as §1

Row | Binder | SPOT peptide array binding signal intensity
55 | B1 | ≤ 0

These binders were tested against ScSla1-D1-D2 in the same assay as above.
Procedure, shortened: as §1

Row | Binder | SPOT peptide array binding signal intensity
56 | B1 | ≤ 0

These binders were tested against ScSla1-D3 in the same assay as above.
Procedure, shortened: as §1

Row | Binder | SPOT peptide array binding signal intensity
57 | B1 | 4.5

These binders were tested against SpAbp1-D1 in the same assay as above.
Procedure, shortened: as §1

Row | Binder | SPOT peptide array binding signal intensity
58 | B1 | 5

The binders below were run against SpBbc1 in the same assay as above.
Procedure, shortened: as §1

Row | Binder | SPOT peptide array binding signal intensity
59 | B1 | ≤ 0

These binders were tested against SpBzz1-D1 in the same assay as above.
Procedure, shortened: as §1

Row | Binder | SPOT peptide array binding signal intensity
60 | B1 | 9
